# Compounds with a hit are over-represented: about 7.9% of the library has one in this group of screens.
# FMDV antiviral – blocks foot and mouth disease virus. actives 1.2% (n = 410,000). FMDV antiviral cell-based qHTS. Potency, µM (highest dose often 57.9 µM), inactives show at the highest dose activity change, negative = inhibition, hits mostly inhibitors; calls by dose curve; tested in HEK293T cells; also: read-out not given here; potency is read from the fitted curve at half-maximal effect; nearly all actives have a fitted effect of over 45% in size
# HCV inhibitor – blocks hepatitis C virus; Huh7.5.1 HCVcc-Cre infection, luciferase reporter, 44 h; Potency, µM (titrated, usually from 41.8 µM), for inactives: at the top dose activity change, negative = inhibition, usual class: inhibitors; actives 3.4% (n = 340,000); AID 651820; active = well fitted inhibition curve with a large enough effect; inconclusive = small, poorly fitted or top-dose-only effect, or another doubt; inactive = no such curve, though single readings can be large or run the other way; also: potency is read from the fitted curve at half-maximal effect
#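 HCVcc-Cre virus at an moi near 0.5 was added right after compound to cells cultured 4 h from seeding (1,000 cells/well). Luciferase activity was determined 44 h later, 15 min after substrate addition at RT.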
# Marburg entry inh – inhibitors of Marburg virus binding or cell entry; Potency, µM (titrated, usually from 37.8 µM), without a hit: at the highest dose activity change, negative = inhibition, actives largely listed as inhibitors; Marburg virus pseudotyped entry inhibition, cell reporter; actives 1.8% (n = 300,000); calls by dose curve; tested in HEK293 cells; also: potency is read from the fitted curve at half-maximal effect
# HCMV antiviral – inhibitors of human cytomegalovirus; HFF cells, HCMV-luciferase reporter, 72 h; active compounds read low; activity change, negative = inhibition, % at 57.5 µM; actives 4.5% (n = 410,000); AID 1259415; in the data active = activity change below about -60%; inconclusive = no clear call, values can overlap the other calls; inactive = above about -39%
#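 Screen run at 2 compound doses on HFFs infected with reporter HCMV, MOI 1 PFU/cell. Luciferase activity from cell lysates at 72 h post infection gave inhibition relative to buffer-only and Salinomycin wells.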
# LASV entry inh – inhibitors of Lassa virus binding or cell entry; Lassa virus pseudotype entry inhibition, cell reporter; Potency, µM (highest dose often 37.9 µM), inactives show at the top dose activity change, negative = inhibition, actives largely listed as inhibitors; actives 1.2% (n = 300,000); calls by dose curve; tested in HEK293 cells; also: potency is read from the fitted curve at half-maximal effect; nearly all actives have a fitted effect of over 50% in size
# An asterisk follows results filed as active; ? = inconclusive; nt = not tested or not shown; ! = not active in a repeat; [ ] = remark or other dose. % is scaled to controls: 0 for no effect and ±100 for the full control effect.
SMILES,FMDV antiviral,HCV inhibitor,Marburg entry inh,HCMV antiviral,LASV entry inh
COC(=O)c1cccc(-c2cc(Cl)c3c(c2)CC(CNC(=O)c2cccnc2)O3)c1 (stereo unspecified),-16.3%,nt,nt,nt,nt
Cc1ccc(S(=O)(=O)Nc2cccnc2)cc1,12.1%,-0.8%,-10.4%,2.7,3.1%
CCCCn1nnnc1SCC(=O)NC1CCCCC1,17.5%,9.2%,11.1%[46.1 µM],-98.9*,-16.1%[46.1 µM]
CC(C)(C)c1ccc(C(=O)CCCN2CCC(OC(c3ccccc3)c3ccccc3)CC2)cc1,nt,nt,?,nt,5.17µM*
COCCNC(=O)/C(C#N)=C/c1cc(C)n(-c2ccc(C)cc2)c1C,13.0%,10µM*,?,15.6,?
CCOC(=O)CSc1nc2sc3c(c2c(=O)n1-c1ccccc1)CC(C(C)C)OC3 (stereo unspecified),-24.6%,nt,nt,12.8,13.2%[46.1 µM]
FC(F)(F)c1ccc(N/N=C/c2cccnc2)nc1,35.6%,14.4%,13.6%[46.1 µM],37.0,1.4%
CCOc1ccc(CCNC(=O)CN2C(=O)c3cccnc3Oc3ccc(C)cc32)cc1OCC,-12.2%,-24.1%,nt,25.7,-15.9%[46.1 µM]
COc1cc2c(cc1O)C(Cc1ccc(O)cc1)NCC2 (stereo unspecified),-11.9%,-1.7%,13.1%,-10.6,-14.5%
CC1Sc2ccc(S(=O)(=O)CCC(=O)N3CCN(c4ccccc4)CC3)cc2NC1=O (stereo unspecified),?,?,-8.2%[46.1 µM],?,?
CCc1cccc(CC)c1-n1nnc2c(sc3nc(C)cc(C)c32)c1=O,?,nt,1.7%[46.1 µM],-7.1,9.4%[46.1 µM]
COc1ccc(OC)c(CCNC(=O)c2cnn(-c3ccccc3Cl)c2C2CCN(C(=O)OC(C)(C)C)CC2)c1,?,nt,nt,-16.8,?
Cc1ccc(C)c(NC(=O)CCS(=O)(=O)c2cccc3nsnc23)c1,5.7%,nt,-13.6%[46.1 µM],14.9,5.3%[46.1 µM]
COc1cccc(-c2nc(S(=O)(=O)c3ccccc3)c(N3CCCCC3)o2)c1,-9.8%,nt,2.8%[46.1 µM],-1.7,-23.8%[46.1 µM]
CCOC(=O)c1c(NC(N)=O)sc(C)c1C,-16.7%,0.891µM*,1.5%,65.9,-9.4%
CCN(Cc1ccccc1)c1ccc(/C=C(\C#N)c2ccccn2)cc1,48.3%,-4.3%,-18.2%,47.9,17.7%
CCCCCCCn1c(NC(=O)CC)nc2ccccc21,-28.7%,-35.1%,?,-83.9*,-26.9%
Cc1cc2cc(CNC(=S)Nc3ccc(OC(F)(F)F)cc3)ccc2[nH]1,-5.8%,-27.3%[8.37 µM],-19.6%,-75.1*,-20.8%
COc1ccc(-n2c(CC3C(=O)N(C)c4ccc(C)cc43)nc3ccccc3c2=O)cc1 (stereo unspecified),?,nt,3.4%[46.1 µM],14.9,0.9%[46.1 µM]
CC1=C(C(=O)Nc2cccnc2)C(c2ccc(C)cc2)n2nc(SCc3ccccc3F)nc2N1 (stereo unspecified),-6.8%,nt,6.0%[46.1 µM],7.2,?
O=C(NCc1cccc(Cl)c1)c1cnc(N2CCCCC2)c2ccccc12,14.2%,nt,nt,53.8,-20.8%[46.1 µM]
COc1ccc(-c2noc(N3CCC(C(=O)Nc4ccc(F)cc4)CC3)n2)cc1,-22.1%,-2.7%,nt,-30.6,nt
CN(C)c1ccc(-c2noc(C3CC(=O)N(c4ccc5c(c4)OCCO5)C3)n2)cc1 (stereo unspecified),-25.6%,nt,nt,5.5,-13.1%[46.1 µM]
O=c1cc(O)cc(/C=C\c2ccc(O)c(O)c2)o1,nt,nt,15.0%,nt,nt
COC(=O)N[C@H](CC(C)=O)c1ccc(Cl)cc1,nt,nt,2.9%[14.2 µM],nt,nt
SMILES,FMDV antiviral,HCV inhibitor,Marburg entry inh,HCMV antiviral,LASV entry inh
NS(=O)(=O)c1ccc(N2CCN(CCOc3ccc(Cl)cc3)CC2)nc1,?,?,?,-84.2*,?
CC(=O)Nc1cccc(NC(=O)CSc2ncc(C(=O)Nc3ccccc3)c(=O)n2C)c1,?,11.2µM*,?,9.5,-2.9%
COc1ccc2[nH]c(-c3cccc(F)c3)cc(=O)c2c1,55.8%,4.0%[8.37 µM],-4.8%,-61.5*,8.1%
CCN(C(=O)C1CCCN(c2ncnc3c2nc2n3CCCCC2)C1)c1cccc(Cl)c1 (stereo unspecified),?,-6.3%,nt,-86.7*!,?
CCOCCc1nn2c(=O)cc(COC(=O)Cc3ccccc3)nc2s1,-21.7%,nt,nt,-1.7,5.9%[46.1 µM]
Cc1ccc(Nc2ccc(N3CCN(C(=O)c4ccc([N+](=O)[O-])cc4)CC3)nn2)cc1,-24.2%,nt,nt,31.0,18.0%[46.1 µM]
CCN1CCCC1CNC(=O)c1cnn(-c2nccc(-c3cccs3)n2)c1C1CC1 (stereo unspecified),-9.2%,nt,nt,nt,nt
CCOC(=O)c1ccc2c(c1)sc(=NC(=O)c1ccco1)n2CCOC,4.8%,-11.4%,?,-68.1*,-5.5%
COc1cccc2c1Oc1ncccc1N(c1ccc(C(=O)NCc3ccccc3Cl)s1)C2,-11.3%,nt,nt,-1.9,0.7%[46.1 µM]
C=CCn1c(NCc2cc(Cl)ccc2O)nc2ccccc21,22.6%,?,?,56.9,?
CCOC(=O)c1cnc2nc(NCc3cccc(Br)c3)[nH]n2c1=O,-14.6%,nt,0.2%[46.1 µM],8.1,-0.8%[46.1 µM]
COc1ccc(OC)c(Nc2nc(-c3cccs3)cs2)c1,nt,14.1µM*,-0.6%,66.6,8.3%
CCCC(=O)n1nc(-c2ccco2)nc1NCc1ccccc1Cl,31.4%,nt,?,20.5,13.8%[46.1 µM]
CCOc1ccccc1-n1nnc(-c2nc(-c3ccccc3)no2)c1N,34.4%,nt,nt,41.5,-9.2%[46.1 µM]
COC(=O)c1c(OCc2ccccn2)cc(=O)n2c1CCN(Cc1cccc(C(F)(F)F)c1)CC2,-15.0%,nt,nt,nt,nt
O=C(c1cccc(S(=O)(=O)N2CCc3ccccc3C2)c1)N1CCN(c2ccc(O)cc2)CC1,-40.3%,?,-12.3%,-65.5*,?
CN1/C(=C\C(=O)C[n+]2ccc(C(=O)c3ccccc3)cc2)C(C)(C)c2ccccc21,-32.1%,?,nt,-94.7*,nt
COc1ccc(/C=C2\CN(Cc3ccccc3)C/C(=C\c3ccc(OC)cc3OC)C2=O)c(OC)c1,-26.8%,?,?,-13.3,?
CC(=NNC(=S)N1CCCC1)c1ccccn1,13.7%,nt,nt,-98.9*,nt
CN1CCN(C2CCN(Cc3ccc(O)c4ncccc34)CC2)CC1,0.4%,nt,nt,-15.5,nt
Cc1cccc(NC(=O)c2oc3ccc(S(=O)(=O)N(C)C4CCCCC4)cc3c2C)c1C,-4.8%,nt,nt,-75.3*,-24.0%[46.1 µM]
COc1ccc(C(=O)NCC(C)(C)N2CCOCC2)cc1S(=O)(=O)NCc1ccc(Cl)cc1,-4.1%,?,nt,-67.2*,nt
CCCNC(=O)CCc1nnc2ccc(N3CCN(c4cccc(OC)c4)CC3)nn12,-5.9%,nt,nt,?,-22.8%[46.1 µM]
Cc1ccc(NC(=O)c2ccc(=O)n(CC(=O)Nc3cc(C)cc(C)c3)n2)cc1,-2.0%,nt,nt,46.6,?
COc1cc(CN2CCC(C(=O)N3CCN(c4ccccc4F)CC3)CC2)ccc1O,-20.5%,22.4µM*,?,-21.1,-28.5%
COc1ccc(Nc2ncnc3c2cnn3-c2ccc(C)cc2)cc1Cl,-3.8%,nt,nt,?,20.1%[46.1 µM]

# Source: PubChem
